Only a selection was taken, and hits are over-represented in it overall.
Pf Dd2 inh = qHTS Primary assay for Inhibitors of Plasmodium falciparum Dd2 growth in vitro; P. falciparum Dd2 growth, SYBR Green, 72 h; Potency, µM (series often up to 28.9 µM), for inactives: at the highest dose activity, negative = inhibition, hits mostly inhibitors; hit rate 4.3% among 120,000; AID 1347417, 2020; active = well fitted inhibition curve with a large enough effect;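 also: plate controls were DMSO vehicle for no effect and reference drug for full effect; nearly all actives have a fitted effect of over 65% in size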
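Readout: SYBR Green fluorescence, 485 nm excitation, 535 nm emission, after ~16 h lysis at 37C. Before that, Dd2-infected red cells (2.5% hematocrit) grew 72 h with compound, 29 uM top final concentration.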
Numbers without * were called inactive; i = inactive; [ ] = remark or other dose. Potency is read from the fitted curve at half-maximal effect.

SMILES	Pf Dd2 inh
CCc1ocnc1C(=O)N1CCCC(CNC(=O)c2n[nH]c3ccccc23)C1 (configuration not stated)	17%
CC(=O)c1cccc(NC(=O)OC[C@H]2C[C@@H]3CCN2C[C@@H]3c2cc(C3CCCC3)nc(-c3ccncc3)n2)c1	-48%
O=C(COc1ccc2nncn2n1)N1CCOCC(O)(CN2CCCC2)C1 (configuration not stated)	-10%
C[S+](=O)([O-])N1Cc2ccccc2CC2(CCCN2Cc2ccccc2)C1 (configuration not stated)	-26%
COCCN1CCC(N2CCN(S(=O)(=O)Cc3ccccc3F)CC2)C1=O (configuration not stated)	-3%
NC(=O)Cc1c[nH]c2ncc(-c3cccc(F)c3)cc12	-22%[44.1 µM]
O=C(NCCN1CCCCC1)c1ccc(Cn2c(SCc3ccccc3)nc3cccnc32)cc1	5µM*
Cc1nn(-c2ccc(C(C)C)cc2)c(C)c1[C@@H]1C=C[C@@H](NC(=O)COCC(=O)O)C1	i
COc1cc2c(cc1OCC1CC1)NC(=O)C21CCN(c2ncc(F)cn2)CC1	i
Cc1nc(-c2ccccc2)n(Cc2nc(-c3ccc(Cl)cc3)oc2C)c(=O)c1CCO	i
COc1ccc(-c2nc(-c3c(C)noc3C)cc3cc(C(C)C)oc23)cn1	8.9µM*
CCn1c(=O)c2c(cc(C)n2C)n(CC(=O)Nc2ccc(C)cc2Cl)c1=O	-22%
O=C(COc1ccccc1)NCCC1CCN(C(=O)Nc2ccccc2)CC1	11µM*
CNC(C)c1ccc(OC(F)(F)F)cc1 (configuration not stated)	2%[76.6 µM]
CC(=O)N1C[C@@H](C(=O)N2CCOCC2)[C@H](c2nc(C)no2)C1	-11%
CCc1cnc(C)nc1N1CCC(=O)N(Cc2ccc(F)cc2)C(C(C)C)C1 (configuration not stated)	-20%
FC(F)(F)c1ccc(-c2noc([C@@H]3Cc4nc[nH]c4CN3Cc3cc4ccccc4o3)n2)cc1	8.9µM*
N#Cc1ccc(S(=O)(=O)NCC(=O)N2CCCCCNC(=O)CC2c2ccccc2)cc1 (configuration not stated)	-13%
NC(=O)c1nc(CNC(=O)CC(c2ccccc2)c2ccc3c(c2)OCO3)no1 (configuration not stated)	-3%
Cc1ccc(OCCSc2nc3ccc(NC(=O)c4ccc(F)cc4)cc3s2)cc1	21%
CC1=C(C(=O)OC(C)C)C(c2ccc([N+](=O)[O-])cc2)N2C(CC(=O)N3CCCC3)=CSC2=N1 (configuration not stated)	2.8µM*
Cc1c(C(=O)OCC2CCCCC2)[nH]c2c1C(=O)CC(c1ccc(Cl)cc1)C2 (configuration not stated)	3%
COCCn1c(C)cc(O)c(C(c2ccc(F)cc2)N2CCN(c3ccccc3)CC2)c1=O (configuration not stated)	i
Cc1ccc(NC(=O)C2CCN(S(=O)(=O)c3c(C)noc3C)CC2)cc1C	-9%
Cc1ccc(C(=O)N2CCc3nc(-c4ccccc4)nc(-c4ccc(Cl)cc4)c3C2)cc1	10µM*
SMILES	Pf Dd2 inh
CCOC(=O)c1c(C)oc2nc(C)nc(Nc3cc(C)ccc3OC)c12	-9%
O=S(=O)(c1ccccc1)N1CCN(c2cc(C3CC(O)C3)ncn2)CC1 (configuration not stated)	-18%
Cc1cnc(C2CCOCC2)n1C1CCN(C(=O)Nc2ccc3c(c2)OCCO3)CC1	7.9µM*
CC(C)=CCN1Cc2ccccc2NC(=O)C12CCNC2 (configuration not stated)	-14%[44.1 µM]
COc1ccc(/C=C/c2ccc3c(c2)C(=O)N2C[C@@H](NC(=O)CC(C)(C)CC(=O)O)C[C@H]2C(=O)N3)cc1	14µM*
O=C([C@@H]1C[C@H](F)CN1C(=O)Nc1ccccc1Cl)N1CCCCC1	-1%
COCCn1c(=O)c2c(n1Cc1ccccc1)CN(C(=O)c1cccc(C#N)c1)CC2	43%[44.1 µM]
Cn1nc(-c2ccc3ccccc3c2)cc1[C@H]1CN2CC[C@H]1C[C@@H]2CNC(=O)COc1ccccc1	-13%
C#C[C@H]1CN2CC[C@H]1C[C@@H]2CNS(=O)(=O)Cc1ccccc1	7.1µM*
O=C(Cc1cccc(Cl)c1)NC1CC(=O)N(Cc2ccc(F)cc2)C1 (configuration not stated)	0%
COCCN(CCOC)c1ncnc2c1c(-c1ccccc1)cn2-c1ccc(C)c(Cl)c1	11µM*
Cc1ccc(CCNC(=O)CN2C(=O)COc3ccc(S(=O)(=O)N4CCC(C)CC4)cc32)cc1	-20%
CC(C)(CC(=O)O)CC(=O)N1C[C@@H]2C[C@H](C1)c1ccc(-c3cccc(C(F)(F)F)c3)c(=O)n1C2	0%
O=C(C1CC1)N1CC2(CCCN2Cc2cccnc2)Cc2ccccc21 (configuration not stated)	10µM*
CCN(CC)c1cc(C)c2cc(NC(=O)c3cc(OC)cc(OC)c3)ccc2n1	-3%
COc1ccc([C@H]2C[C@@H](O)[C@@H](O)[C@@H]2NCc2cnc3ccccc3c2)cc1	i
CCC(O)Cn1nc(CCOC)nc1-c1ccc(-c2nnn(C)n2)cc1 (configuration not stated)	-7%
CN1C(=O)c2ccccc2Sc2ccc(NC(=O)c3ccccc3F)cc21	-4%
O=C(c1ccncc1)N1CCCC1c1nnc2n1CCNC2 (configuration not stated)	-14%
COCc1nc(C2CCCN(C(=O)c3ccc(C)s3)C2)no1 (configuration not stated)	26%
COc1cc(OC)c(NC(=O)c2cn(C)c(=O)c3cc(OC)c(OC)cc23)cc1Cl	15%
CC1CN(C(=O)N2CCC(C(=O)NCCC3=CCCCC3)CC2)c2ccccc2O1 (configuration not stated)	-11%
CCCOc1ccc(Nc2cc(C)nc(C)n2)cc1	0%
COc1ccc2c(CNCc3ccc(C)o3)c(C(=O)O)n(Cc3ccccc3C)c2c1	-22%
COc1ccc(C(=O)N2CCN(Cc3ccccc3)CC(O)C2)c(OC)n1 (configuration not stated)	-27%
SMILES	Pf Dd2 inh
O=C([C@@H]1C[C@H](Oc2ccccc2)CN1C(=O)Cc1c[nH]c2ccccc12)N1CCOCC1	-22%
Cc1onc(-c2ccccc2)c1C(=O)N1CCOCC(O)(CN2CCCC2)C1 (configuration not stated)	-7%
O=C1NCCCCCN(C(=O)c2nccc3ccccc23)[C@H]2CCC[C@@H]12	i
CCS[C@H]1CCN2C(=O)c3ccccc3NC(=O)[C@H]12	4%[44.1 µM]
CCOc1ccc(-c2nnc(SCC(=O)c3ccc(Br)cc3)n2-c2ccccc2)cc1	i
O=C(C1CCCC1)N1CCCC(Cc2nc(C3CCOCC3)no2)C1 (configuration not stated)	10%
CN1CCN(Cc2c(O)ccc3cc(-c4ccccc4)c(=O)oc23)CC1	10µM*
C[C@@H](c1ccccc1)N1C(=O)[C@@H]2CN(C(=O)c3ccc4c(c3)OCO4)CCN2C1=O	-14%[44.1 µM]
CCOC(=O)C1=C(C)N=C2SC=C(CC(=O)NCCc3cccs3)N2C1c1ccccc1F (configuration not stated)	-10%
Cc1cn2nc(C(=O)N3CCC(NC(=O)Cc4ccccc4C)CC3)cc2c(=O)[nH]1	i
Cc1cccc(-n2nc(-c3c(C)nc4scc(CC(=O)NCCC(C)C)n4c3=O)cc2C)c1	-5%

Screens deposited in PubChem by National Center for Advancing Translational Sciences (NCATS).
